Compounds with a hit are over-represented: about 4% of the library has one in this group of screens.
MazEF act = activators of E. coli MazEF toxin-antitoxin RNase, primary screen, biochemical, fluorescence, uHTS. hit rate 0.32% among 350,000. AID 504720, 2011. FAM/BHQ RNA-DNA oligo cleavage fluorescence, 5 h. Endoribonuclease toxin MazF (Escherichia coli (strain K12)), P0AE70. activation, % at 20 µM; in the data active = activation above about 50%
Bead autofluor = flagged as autofluorescent in microsphere protease counterscreen; compound autofluorescence counterscreen, microsphere flow cytometry; active compounds read high; hit rate 3.1% among 360,000; fluorescence intensity (test concentration not listed); in the data active = fluorescence intensity above about 16000; inconclusive = no clear call, values can overlap the other calls
BoNT-F LC inh = BoNT/F light chain protease inhibitors, primary screen, biochemical, flow cytometry, MLPCN library | Multiplex microsphere protease cleavage assay | AID 588497, 2011 | hit rate 0.22% among 360,000 | Botulinum neurotoxin type F light chain protease (Clostridium botulinum) | inhibition, % at 10 µM; in the data active = inhibition above about 35%, passing the limit was not always enough; inconclusive = no clear call, values can overlap the other calls
Anthrax LF prot = Bacillus anthracis LF protease inhibitors, primary screen, biochemical, multiplex microsphere, MLPCN library; Lethal factor (Bacillus anthracis), P15917; hit rate 0.12% among 360,000; AID 588501, 2011; inhibition, % at 10 µM; multiplex microsphere protease cleavage assay
Target sequence (P15917 whole entry, looked up): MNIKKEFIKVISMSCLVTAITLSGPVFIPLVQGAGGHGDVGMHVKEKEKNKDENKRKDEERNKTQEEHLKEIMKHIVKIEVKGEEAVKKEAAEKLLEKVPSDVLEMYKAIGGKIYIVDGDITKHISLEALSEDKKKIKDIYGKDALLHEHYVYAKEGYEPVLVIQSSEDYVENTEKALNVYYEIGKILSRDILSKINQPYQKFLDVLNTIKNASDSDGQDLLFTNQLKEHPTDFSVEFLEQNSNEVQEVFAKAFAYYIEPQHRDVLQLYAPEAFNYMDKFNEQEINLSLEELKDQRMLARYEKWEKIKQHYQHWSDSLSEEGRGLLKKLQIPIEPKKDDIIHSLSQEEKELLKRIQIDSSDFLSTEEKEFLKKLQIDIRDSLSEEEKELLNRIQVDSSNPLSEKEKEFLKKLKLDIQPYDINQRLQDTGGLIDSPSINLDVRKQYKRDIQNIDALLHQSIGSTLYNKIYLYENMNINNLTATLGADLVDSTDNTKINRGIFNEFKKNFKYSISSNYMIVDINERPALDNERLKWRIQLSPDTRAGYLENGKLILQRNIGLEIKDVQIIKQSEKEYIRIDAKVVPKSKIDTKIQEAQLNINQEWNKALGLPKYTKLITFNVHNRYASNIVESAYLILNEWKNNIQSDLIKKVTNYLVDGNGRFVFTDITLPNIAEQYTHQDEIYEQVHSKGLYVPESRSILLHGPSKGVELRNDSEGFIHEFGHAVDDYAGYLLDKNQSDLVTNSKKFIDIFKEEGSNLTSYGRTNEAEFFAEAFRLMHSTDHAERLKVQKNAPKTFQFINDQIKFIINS
DUSP3 inh = VHR1 phosphatase inhibitors, primary screen, biochemical, absorbance, uHTS; hit rate 0.52% among 290,000; AID 1654, 2009; Dual specificity protein phosphatase 3 (Homo sapiens), P51452; recombinant VHR phosphatase, pNPP absorbance; inhibition, % at 13.3 µM; in the data active = inhibition above about 50%
BoNT-A LC inh2 = BoNT/A light chain protease inhibitors, primary screen, biochemical, flow cytometry, MLPCN library. multiplex microsphere protease substrate cleavage. inhibition, % at 10 µM. hit rate 0.17% among 360,000. AID 588499, 2011
Large screens that a line does not name were inactive. Cut-off read from the data, not from the text of the source, unless noted: active = inhibition above about 30%; inconclusive = no clear call, values can overlap the other calls; inactive = below that.

CCCCOC(=O)c1cccc(NC(=O)CCC(=O)O)c1	Bead autofluor 20646, BoNT-A LC inh2 inconclusive
O=[N+]([O-])c1cc(F)c(N2CCCCC2)cc1N1CCOCC1	none
Cc1ccc(Cl)cc1N(Cc1ccc(C(=O)NCc2cccnc2)cc1)S(=O)(=O)c1ccccc1	Bead autofluor 22366, BoNT-A LC inh2 inconclusive
CN1C(=O)C2(Nc3ccccc3-c3nc4ccccc4n32)c2ccccc21 (stereo not drawn)	Bead autofluor 23406
Cc1nc(SCC(=O)c2cc3ccccc3oc2=O)c(C#N)c(-c2cccs2)c1C(=O)Nc1ccccc1	MazEF act 61
O=C(CSc1nc2ccccc2c(=O)n1Cc1ccc(F)cc1)NCc1cccs1	none
O=C(NC(=S)N1CCCCC1)c1cccs1	none
CCc1ccc(N(C(=O)CCC(=O)Nc2cc(C)on2)C(C(=O)NC(C)(C)C)c2ccc(OC)cc2)cc1 (stereo not drawn)	BoNT-F LC inh 35
CC(=O)N1CC(=O)N(OCc2ccccc2)C1c1ccc(Cl)cc1Cl (stereo not drawn)	none
O=C(CSCc1ccccc1)NC1CCSC1=O (stereo not drawn)	Bead autofluor 23850
CC(C)COc1ccc(-c2nnc(-c3ccco3)o2)cc1	Bead autofluor 17184
CC(C)OC(=O)CSc1nnc2n1C(C)(C)Cc1ccccc1-2	Bead autofluor 16487
CCOC(=O)CCCSc1nc(-c2ccc3c(c2)OCO3)cc(C(F)(F)F)c1C#N	none
O=C(CSc1nnc2ncccn12)N1CCCCCC1	Bead autofluor 23133
Cc1cc(=O)[nH]c(SCC(=O)Nc2nc3c(s2)CCCC3)n1	none
COc1ccc(C(=O)NCc2cnn(C)c2C)cc1OC1CCN(C(C)C)CC1	DUSP3 inh 53.5
CN1/C(=C\C(=S)NC(=O)c2cccc(Br)c2)C(C)(C)c2ccccc21	BoNT-A LC inh2 42
Cn1c(=O)c(Oc2cc(Cl)cc(Cl)c2)nc2ccccc21	none
CC1(C(=O)Nc2ccc(Cl)c(Cl)c2)CCN1Cc1cc2ccccc2o1 (stereo not drawn)	none (no result: MazEF act, DUSP3 inh)
CCOC(=O)N1CCN(S(=O)(=O)c2c(C)cc(C)cc2C)CC1	none
Cc1ccc(-c2nc(-c3ccncc3)no2)cc1Cl	none
COc1ccc(C(=O)Nn2c(SCC(=O)c3ccc(Cl)cc3)nc3ccccc3c2=O)cc1	Bead autofluor 20288
O=C(O)C[C@@H]1C(=O)O[C@@H]2C(COC(=O)c3cc(O)c(O)c(O)c3)O[C@@H](OC(=O)c3cc(O)c(O)c(O)c3)[C@@H](OC(=O)c3cc(O)c(O)c4c3[C@H]1[C@H](O)C(=O)O4)[C@H]2OC(=O)c1cc(O)c(O)c(O)c1 (stereo partly drawn)	DUSP3 inh 114 (no result: MazEF act, Bead autofluor, BoNT-F LC inh, Anthrax LF prot, BoNT-A LC inh2)
CS(=O)(=O)Nc1ccc(Cc2ccc(NS(C)(=O)=O)cc2)cc1	Bead autofluor 20871
Cc1cc(N2CCN(C)CC2)ccc1NC(=O)c1cccc(S(=O)(=O)N2CCc3ccccc3C2)c1	MazEF act 50
Cc1nc2ccc(S(=O)(=O)Nc3ccccc3C)cc2s1	Bead autofluor 17531
c1ccc(CN2CCOCCOCCOCC2)cc1	BoNT-F LC inh inconclusive
Cc1cccc(NC(=O)C2CCCN(C(=O)NC3CCCCC3)C2)c1C (stereo not drawn)	Bead autofluor 22986
CCOc1cc(N2CCOCC2)c(OCC)cc1NC(=O)c1c(-c2ccccc2)noc1C	none (no result: Bead autofluor, BoNT-F LC inh, Anthrax LF prot, DUSP3 inh, BoNT-A LC inh2)
CCn1c(SCC(=O)Nc2nccs2)nnc1-c1cccnc1	Bead autofluor inconclusive
Cc1ccc(C(=O)Nc2c(C)cc(C)c3cccnc23)cc1	none
Cc1ccccc1-n1c(=O)/c(=C\c2ccco2)s/c1=C(/C#N)C(=O)Nc1ccccc1	Bead autofluor 20678
COc1ccc2c(Cl)c(C(=O)N/N=C/c3ccc4c(c3)OCO4)sc2c1	none
CCn1c(COc2cccc(OC)c2)nnc1SCC(=O)Nc1ccccc1C(=O)OC	Bead autofluor 19252, BoNT-A LC inh2 inconclusive
N#Cc1cc2ccncc2c2ccccc12	none (no result: DUSP3 inh)
N#CC1=C(N)Oc2n[nH]c(-c3ccccc3)c2C1c1cccc(OC(=O)N2CCOCC2)c1 (stereo not drawn)	Bead autofluor 16755
COCC(=O)Nc1nc(-c2ccccc2)c(C)s1	Bead autofluor 19856
Cc1cccc(CSc2nc3sc(C)c(C)c3c(=O)n2Cc2ccco2)c1	none
C/C(=N/N=C(\C)c1ccccc1O)c1ccccc1O	none
O=C(CSc1ncn(-c2ccccc2)n1)Nc1nc(-c2ccccc2)cs1	Bead autofluor 20833, BoNT-A LC inh2 inconclusive
S=C(Nc1ccccc1)Nc1nccs1	none
